Most compounds without a hit are left out; they make up all but 7.7% or so of the library.
NOMO-1 viab – NOMO-1 AML cell viability reduction, primary screen, STK33 inhibitor project, CellTiter-Glo luminescence; NOMO-1 AML viability, 72 h; AID 2330, 2010; hit rate 7.5% among 37,000; inhibition, % (test concentration not listed); in the data active = inhibition above about 80%; inconclusive = no clear call, values can overlap the other calls
Hedgehog inh – Hedgehog pathway signaling inhibitors, primary screen, luminescence, Shh-LIGHT2 cells, Gli-luciferase. Shh-LIGHT2 Gli-luciferase reporter, 30 h. inhibition, % (no concentration beside the values). hit rate 2.1% among 22,000. AID 2313, 2010;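 active = mean inhibition across valid replicates above about 65%, limit read from the data; inconclusive = mean under the limit, yet half or more replicates past it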;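 note: pathway switched on by Shh-conditioned medium diluted 1 in 25 in low serum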
PD-1 reverse act – activators reversing PD-1 mediated T-cell inhibition, primary screen, luminescence, primary human CD4 T cells, PD-L1 beads. 29,000 tested, under 10 active. CellTiter-Glo 96 h. activation, % (no concentration beside the values); call rule not given here
Large screens that a line does not name were inactive.

COc1ccc(S(=O)(=O)Nc2ccc3c(c2)CC(=O)N([C@@H](C)CO)C[C@H](C)[C@H](CN(C)Cc2ccc(C(F)(F)F)cc2)O3)cc1	NOMO-1 viab 108
CCOC(=O)c1nc2ccccc2c(=O)n1/N=C/c1cc(Cl)cc(Cl)c1O	NOMO-1 viab 101.4
Clc1ccc(CO/N=C(\Cn2ccnc2)c2ccc(Cl)cc2Cl)c(Cl)c1	NOMO-1 viab 110, Hedgehog inh 104 (no result: PD-1 reverse act)
CS(=O)(=O)N(CC(=O)Nc1cccc2ccccc12)c1ccc(I)cc1	none (no result: Hedgehog inh)
COC(=O)c1cc(OC)c(OC)cc1NC(=O)C(C)Oc1ccc(Br)cc1 (configuration not stated)	none (no result: Hedgehog inh)
CCc1ccc(C(=O)Nc2nccs2)cc1	none
O=C(CSc1nc2ccccc2c(=O)n1Cc1ccco1)c1ccc(Br)cc1	none (no result: Hedgehog inh)
Cc1ccc(S(=O)(=O)Nc2ccc3c(c2)C(=O)N([C@H](C)CO)C[C@@H](C)[C@@H](CN(C)Cc2ccc(C(F)(F)F)cc2)O3)cc1	NOMO-1 viab 122
Cn1c(SCC(=O)Nc2ccc(Cl)cc2)nc2sc3c(c2c1=O)CCCC3	none (no result: Hedgehog inh)
CCOc1ccc(N2C(=O)CC(SCc3nc4ccccc4[nH]3)C2=O)cc1 (configuration not stated)	none (no result: Hedgehog inh, PD-1 reverse act)
CCOC(=O)C(C#N)C(c1cccnc1)c1[nH]c(C)nc1O (configuration not stated)	none
CN(C)CCCO[C@H]1[C@@H](C(O)CO)OC2OC(C)(C)O[C@@H]21 (some centres not stated)	none
O=C1CC(c2ccccc2)Oc2ccccc21 (configuration not stated)	none (no result: PD-1 reverse act)
C[C@H]1CN([C@@H](C)CO)C(=O)c2cccc(NC(=O)c3nc4ccccc4s3)c2O[C@H]1CN(C)Cc1ccc(C(=O)Nc2ccccc2N)cc1	NOMO-1 viab 127 (no result: Hedgehog inh)
Cc1ccc(Cn2nc(C)cc2C(=O)Sc2ccccc2)cc1	NOMO-1 viab 92
O=C(Oc1c(CN2CCOCC2)cc(Cl)c2cccnc12)c1ccc(F)cc1	NOMO-1 viab 108.8 (no result: Hedgehog inh, PD-1 reverse act)
C[C@@H]1CN([C@@H](C)CO)C(=O)c2cccc(NC(=O)Nc3ccc(C(F)(F)F)cc3)c2O[C@H]1CN(C)C(=O)Nc1ccc(C(F)(F)F)cc1	NOMO-1 viab 104.9 (no result: PD-1 reverse act)
C[C@@H]1CCCCO[C@H](CN(C)Cc2ccc(C(F)(F)F)cc2)[C@@H](C)CN([C@H](C)CO)C(=O)c2cc(NC(=O)c3ccccc3)ccc2O1	none
COc1ccccc1NC(=O)CNS(=O)(=O)c1ccc(C(C)(C)C)cc1	none (no result: Hedgehog inh)
C=C1C(=O)O[C@@H]2C[C@H](C)[C@@]3(O)C[C@H](O)[C@@](C)(C[C@@H](OC(=O)C(C)C)[C@@H]12)O3	NOMO-1 viab 118.6
Cc1nnc(SCC(=O)NCC2CCCO2)s1 (configuration not stated)	none (no result: Hedgehog inh)
O=C(O)C1C2C=CC(O2)C1C(=O)Nc1ccc(S(=O)(=O)N2CCc3ccccc32)cc1 (configuration not stated)	none (no result: Hedgehog inh)
CCNc1nc(F)cc(=O)[nH]1	none (no result: Hedgehog inh)
N=C1C(c2nc3ccccc3s2)=C(O)CN1CCCN1CCOCC1	none (no result: Hedgehog inh)
C[C@H](CO)N1C[C@H](C)[C@@H](CN(C)Cc2ccc(C(F)(F)F)cc2)Oc2ccc(NS(=O)(=O)c3ccc(F)cc3)cc2C1=O	none (no result: Hedgehog inh)
CCn1c(SCC(=O)Nc2ccc(C)cc2)nnc1-c1ccc(N)cc1	none (no result: Hedgehog inh, PD-1 reverse act)
C[C@H](CO)N1C[C@H](C)[C@H](CN(C)Cc2ccc(C(=O)O)cc2)Oc2c(NC(=O)Nc3ccc(F)cc3)cccc2C1=O	none
C[C@@H]1CN([C@H](C)CO)C(=O)c2cc(NS(=O)(=O)c3ccc(F)cc3)ccc2O[C@@H]1CN(C)Cc1ccccc1	none
C[C@H]1CN([C@@H](C)CO)C(=O)c2cc(NS(C)(=O)=O)ccc2O[C@H]1CN(C)Cc1ccc(C(=O)Nc2ccccc2N)cc1	none (no result: Hedgehog inh)
C[C@H](CO)N1C[C@H](C)[C@@H](CN(C)Cc2ccc(Cl)c(Cl)c2)Oc2ccc(NC(=O)Nc3cccc4ccccc34)cc2C1=O	NOMO-1 viab 112 (no result: Hedgehog inh)
C[C@H]1CN([C@@H](C)CO)C(=O)Cc2cc(NC(=O)CCC(F)(F)F)ccc2O[C@H]1CN(C)Cc1ccc(-c2ccccc2)cc1	none (no result: PD-1 reverse act)
CS(=NC(=O)Nc1ccc(Cl)cc1)c1sc(Cl)c2c1C(=O)CCC2 (configuration not stated)	NOMO-1 viab 116.1
C[C@H]1CN([C@@H](C)CO)C(=O)c2cc(NC(=O)Cc3cn(C)c4ccccc34)ccc2O[C@H]1CN(C)Cc1ccc(Oc2ccccc2)cc1	none (no result: Hedgehog inh)
C[C@H](CO)N1C[C@H](C)[C@H](CN(C)Cc2ccc3c(c2)OCO3)Oc2ccc(NC(=O)Nc3ccc(F)cc3)cc2CC1=O	none
CNC(=O)CCC(=O)Nc1ccc(C(=O)OC)cc1	none (no result: Hedgehog inh)
C[C@H]1CN([C@@H](C)CO)C(=O)c2cc(NC(=O)Nc3ccc(C(F)(F)F)cc3)ccc2O[C@@H]1CN(C)CC1CCCCC1	none
Cc1nonc1OCCNc1cc(N2CCCC2)ccc1[N+](=O)[O-]	none (no result: Hedgehog inh)
NC(=O)CSc1nnc(-c2cccs2)n1-c1ccccc1	none (no result: Hedgehog inh, PD-1 reverse act)
Cc1ccc(S(=O)(=O)Nc2ccc3c(c2)C(=O)N([C@H](C)CO)C[C@H](C)[C@@H](CN(C)Cc2ccc(C(F)(F)F)cc2)O3)cc1	none (no result: PD-1 reverse act)
CCOC(=O)Cn1c(-c2cccnc2)nc(-c2ccccc2)c1-c1ccccc1	NOMO-1 viab 115
COc1ccc(/C=C2\CC/C(=C\c3ccc(C)cc3)C2=O)cc1	none (no result: Hedgehog inh)
CC(C)(C)OC(=O)N1C(N)=C(C#N)C2(CCOCC2)c2[nH]c(C(F)(F)F)nc21	none
COc1ccc2nc(Nc3nc(C)c(CCC(C)C)c(=O)[nH]3)nc(C)c2c1	none (no result: Hedgehog inh)
C[C@@H]1CN([C@H](C)CO)C(=O)c2cccc(NC(=O)C3CCOCC3)c2O[C@H]1CN(C)Cc1ccc(C(=O)Nc2ccccc2N)cc1	none (no result: Hedgehog inh)
O=S(=O)(Nc1nc2ccccc2nc1Nc1ccccc1F)c1ccc(Cl)cc1	Hedgehog inh 98
C[C@@H]1CN([C@H](C)CO)C(=O)c2cccc(NC(=O)C3CC3)c2O[C@@H]1CN(C)Cc1ccc(C(F)(F)F)cc1	none

Screens (PubChem BioAssay)
